Pf apPOL inh = Pf-apPOL inhibitors, biochemical, fluorescence | Recombinant Pf-apPOL, molecular beacon fluorescence, 1.5 h | inhibition, % at 10 µM | 210,000 compounds, 0.25% hits
mHTT CaM bind = mutant huntingtin-calmodulin interaction inhibitors – biochemical, AlphaScreen, primary screen | AID 1671202, 2021 | inhibition, % at 15 µM | P42858 | 190,000 compounds, 3.6% hits | AlphaScreen His-mHTT/GST-CaM binding, luminescence
Numbers stand for hits; 0 = inactive; - = not tested or not shown; ! = not confirmed by another sample. The full list was thinned out, with hits kept by preference. Rule as the data show it: active = inhibition above about 50%; inactive = the rest.

SMILES	Pf apPOL inh	mHTT CaM bind
O=C1c2ccc3ccccc3c2-c2cccc3cccc1c23	0	-
c1ccc(-c2ccc(-c3ccccn3)nn2)nc1	-	100
CC(Oc1ccccc1)C(=O)N(C)CC1(C)CCOCC1 (stereo unspecified)	0	0
O=C(NCCc1ccccc1)C1CC(=O)N(CCc2c[nH]c3ccc(Cl)cc23)C1 (stereo unspecified)	0	90.0
COc1ccc(CNC(=O)C2CCn3c(nc4ccccc43)C2)cc1 (stereo unspecified)	0	0
O=S(=O)(c1cc(F)cc(F)c1)N1CCC(c2noc(-c3ccccc3)n2)CC1	0	0
NC(N)=NNC(=O)C=CC(=O)O	0	-
Cc1ccc(CNC(=O)C2CCCN(C(=O)c3cc(C)cc(C)c3)C2)cc1 (stereo unspecified)	0	0
COc1cccc(C(=O)N2CCC3(CC2)NC(=O)c2cc(Cl)ccc2N3C)c1	0	0
COc1ccccc1NS(=O)(=O)c1ccc2[nH]c(=O)sc2c1	0	0
O=C(NCc1ccc(Cl)cc1)C1=C2CCCN2c2ccc(F)cc2S1(=O)=O	0	0
O=C(NC(Nc1cccc([N+](=O)[O-])c1)C(Cl)(Cl)Cl)c1cccc(Cl)c1 (stereo unspecified)	0	86.0
O=S(=O)(NC1CC1)c1ccc(OCCn2cnnn2)cc1	-	0
COc1ccc(C(C#N)N2N=C(c3ccccc3)CC2c2ccccc2)cc1OC (stereo unspecified)	0	79
O=C(Nc1ccc(Br)cc1F)N1CC2CCCN2c2ccccc21 (stereo unspecified)	0	0
CC(=O)c1cccc(NC(=O)c2cccc(Br)c2)c1	0	0
CSc1scc2c1C(=O)C(=CN(C)C)CC2	93.0	-
Cc1csc(SCCCNC(=O)Nc2ncccn2)n1	0	0
COc1cc(C(=O)N2C(=S)C(c3ccccc3)=NC23CCCCC3)cc(OC)c1OC	0	0
O=C1CC(c2ccccc2)CC2=C1C(c1ccc(C(F)(F)F)cc1)Nc1ccccc1N2 (stereo unspecified)	0	86
COc1ccccc1-c1c(Cc2ccccc2)[nH]n2c(=O)cc(-c3ccccc3)nc12	0	67.3
COc1ccc(Cl)cc1N1C=C(C#N)S(=O)(=O)c2ccc(Cl)cc21	0	0
COc1cccc(-c2nc(C3CCN(C(=O)c4ccc(Cl)c(Cl)c4)CC3)no2)c1	0	97.1
COc1ccc(C)cc1NCc1ccc([N+](=O)[O-])cc1	0	86
CCOc1ccc(NC2=CC(=NS(=O)(=O)c3ccc(OC)cc3)c3ccccc3C2=O)cc1	0	0
SMILES	Pf apPOL inh	mHTT CaM bind
O=C(O)C1Nc2c(Cl)cc(Cl)c(Cl)c2C2C=CCC12 (stereo unspecified)	-	96
CC(C)c1ccc(NC(=O)c2cn[nH]c2-c2ccccc2)cc1	0	0
Cc1ccnc(Nc2nc(CC(=O)Nc3ccc4c(c3)OCCO4)cs2)c1	0	0
N#CC(=CNc1cccnc1)C(=O)c1ccc(OC(F)(F)F)cc1	0	-
COc1ccc(N=c2oc3c(OC)cccc3cc2C(=O)Nc2nccs2)cc1	0	0
COc1cc(NC(=O)N2CCc3cn(C)c4cccc(c34)C2)cc(OC)c1OC	0	0
CCN1C(=O)Cc2cc(C(=O)N3CCN(c4ccccc4OC)CC3)ccc21	0	0
Cc1nc2c(c(=O)n1CC(=O)Nc1ccc(Cl)cc1)CCN(Cc1ccccc1)C2	0	0
Cc1ccc(NC(=O)C2CCCN(S(=O)(=O)c3cccs3)C2)cn1 (stereo unspecified)	0	0
COc1cccc(CNc2ccc(C)c(C)c2)c1	0	53
Cc1[nH]c2ccccc2c1C(=O)CN1CCCCC1	0	0
CCn1c2ccccc2c2cc(C3C(C#N)=C(N)Oc4n[nH]c(COC)c43)ccc21 (stereo unspecified)	0	65
Cn1nc(C(=O)NCc2ccc3c(c2)OCO3)c2c1CCN(C(=O)C1CCCCC1)C2	0	72
O=C1CC(C(=O)N2CCc3ccccc3C2)CN1CCc1c[nH]c2ccc(F)cc12 (stereo unspecified)	0	0
Cc1ccnc(NC(=O)c2cccc(Cl)c2)c1	0	0
Cc1ccccc1-c1noc(C2CCCN2S(=O)(=O)c2ccc(Cl)cc2C)n1 (stereo unspecified)	0	0
COc1ccc(C(NC(C)=O)c2cc(Cl)c3cccnc3c2O)cc1OC (stereo unspecified)	0	100!
CCOc1ccccc1C(=O)N1CC(=O)Nc2ccc(Br)cc2C1c1ccccc1 (stereo unspecified)	0	0
CCC(C)c1cc([N+](=O)[O-])cc([N+](=O)[O-])c1OC(=O)OC(C)C (stereo unspecified)	0	51.0

High-throughput results (PubChem BioAssay)
